# Laboratory results: PubChem BioAssay (NCATS)
# Inconclusive results are not listed. A call without a number means that no potency is given here. Calls of active or inactive are those of the source. Unless noted, calls come from the whole dose curve; as a rule, active = well fitted curve in the direction sought with a large enough effect; inconclusive = small, poorly fitted or top-dose-only effect, or another doubt; inactive = no such curve, though single readings can be large; an effect the other way counts as inactive or inconclusive.
# Legend:
# [1] = qHTS assay for measurement of the activity of small molecule inhibitors on Zika virus induced Caspase-3 activity in human iPSC derived neural progenitor cells (hNPCs) (AID 1224857); details: hNPCs ZIKV-induced caspase-3/7, Caspase-Glo luminescence, 6 h; series mostly up to 45.7 µM; note: nearly all actives have a fitted effect of over 65% in size
# Summary of the method: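 In medium with heparin 2 ug/ml and cyclopamine 2 uM, hNPCs (350 cells/well) received compound for one hour and then Zika virus at 2 FFU/cell; caspase activity was measured by Caspase-Glo 3/7 luminescence 6 h post-infection.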
# [2] = qHTS assay for measurement of the activity of small molecule inhibitors on Zika virus induced Caspase-3 activity in human astrocytoma cells (AID 1224859); details: SNB-19 ZIKV-induced caspase-3/7, luminescence, 6 h; series mostly up to 45.7 µM
# Summary of the method: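 A cell-based luminescent caspase-3/7 assay used SNB-19 cells infected with ZIKV (2 FFU/cell) for 6 h following 1 h compound pretreatment.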
# [3] = qHTS assay to identify small molecule inhibitors of chordoma cells - UCH-1 (AID 1259355); details: UCH-1 chordoma viability, CellTiter-Glo, 48 h, combination, with auranofin plus four topoisomerase inhibitors; series mostly up to 46.1 µM; note: nearly all actives have a fitted effect of over 55% in size
# Summary of the method: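 A 48hr growth-inhibition format: each drug tested at 15 concentrations together with added auranofin, camptothecin, doxorubicin, rubitecan and topotecan, with cell viability quantified as CellTiter-Glo luminescence.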
# [4] = qHTS assay to identify small molecule inhibitors of chordoma cells - UCH-2 (AID 1259356); details: UCH-2 chordoma viability, CellTiter-Glo ATP luminescence, 48 h; series mostly up to 46.1 µM
# [5] = NS1 protein of Zika virus - qHTS assay to identify small molecule inhibitors in human HEK 293 cells (AID 1347053); details: HEK293 ZIKV MR766 infection, NS1 TR-FRET, 24 h; series mostly up to 46.1 µM; note: nearly all actives have a fitted effect of over 55% in size
# Summary of the method: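 Compound-treated (1 h pre-infection) HEK 293 cells infected with ZIKV MR766, MOI = 0.5; after 24 h at 37 C, NS1 read by TR-FRET; data normalized to uninfected and infected controls.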
# [6] = qHTS profiling of the MIPE4 collection as inhibitors of Plasmodium falciparum (3D7) proliferation (AID 743344; call rule not given here); details: P. falciparum 3D7 in erythrocytes, SYBR Green DNA fluorescence, 72 h; at 28.5 µM (top of the series) unless noted
# Summary of the method: (§1)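 Parasite DNA was quantified by SYBR Green I fluorescence (ex 485, em 535 nm) after overnight lysis in saponin/Triton buffer at room temperature. Cultures at 0.3% parasitemia and 2.5% hematocrit were first exposed to compound for 72 h at 37 C; signals were normalised to artemisinin (0.29 uM) and vehicle wells.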
# [7] = qHTS profiling of the MIPE4 collection as inhibitors of Plasmodium falciparum (DD2) proliferation (AID 743345; call rule not given here); details: P. falciparum Dd2 in erythrocytes, SYBR Green DNA, 72 h; at 28.5 µM (top of the series) unless noted
# Summary of the method: as §1
# [8] = qHTS profiling of the MIPE4 collection as inhibitors of Plasmodium falciparum (DD2) proliferation (Rep 2) (AID 743346; call rule not given here); details: P. falciparum Dd2 in erythrocytes, SYBR Green DNA, 72 h; at 28.5 µM (top of the series) unless noted
# Summary of the method: as §1
# [9] = qHTS profiling of the MIPE4 collection as inhibitors of Plasmodium falciparum (HB3) proliferation (AID 743347; call rule not given here); details: P. falciparum HB3 in erythrocytes, SYBR Green DNA, 72 h; at 28.5 µM (top of the series) unless noted
# Summary of the method: as §1
Structure (SMILES),outcome [1],outcome [2],Potency [3],Potency [4],Potency [5],"parasite growth, % of DMSO control [6] [%]","parasite growth remaining, % of DMSO control (lower = more inhibition) [7] [%]","parasite growth, % of control (lower = inhibition) [8] [%]","growth, % of control [9] [%]"
CCOC(=O)n1ccn(C)c1=S,inactive,inactive,inactive,inactive,inactive,,,,
O=C(CCCN1CCC(O)(c2ccc(Br)cc2)CC1)c1ccc(F)cc1,inactive,inactive,inactive,inactive,inactive,,,,
CC[C@@H](CO)NCCN[C@@H](CC)CO,inactive,inactive,inactive,inactive,inactive,98.8,106,68.5,106
c1ccc(-c2ccc(C(c3ccccc3)n3ccnc3)cc2)cc1 (centres undefined),inactive,inactive,inactive,inactive,inactive,,,,
Nc1nc2ncc(CNc3ccc(C(=O)N[C@@H](CCC(=O)O)C(=O)O)cc3)nc2c(=O)[nH]1,inactive,inactive,inactive,inactive,inactive,,,,
CCCCc1nc(Cl)c(CO)n1Cc1ccc(-c2ccccc2-c2nn[nH]n2)cc1,inactive,inactive,inactive,inactive,inactive,,,,
NCCc1ccn[nH]1,inactive,inactive,inactive,inactive,inactive,,,,
CCN(CCCc1ccccc1)CCCc1ccccc1,inactive,inactive,inactive,inactive,inactive,,,,
CC(=O)Oc1ccc(C(=C2CCCCC2)c2ccc(OC(C)=O)cc2)cc1,inactive,inactive,inactive,inactive,inactive,,,,
N[C@@H](CCC(=O)N[C@@H](CS)C(=O)NCC(=O)O)C(=O)O,inactive,inactive,inactive,inactive,inactive,,,,
CO/N=C1\CN(c2nc3c(cc2F)c(=O)c(C(=O)O)cn3C2CC2)CC1CN (centres undefined),inactive,inactive,inactive,inactive,inactive,,,,
